Bioassay records as filed in PubChem.
zVAD death inh: blocks zVAD induced death of L929 cells; 0.38% of 220,000 active; L929 zVAD necroptosis rescue, ATP luminescence, 24 h; with zVAD 60 µM; viability rescue, % at 10 µM;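 active = activation, scaled between plate controls, above about 75%, limit read from the data; inactive = activation under that limit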;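 note: 0% = zVAD with DMSO and 100% = DMSO alone without zVAD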
14-3-3 Bad PPI: disrupts binding of bovine 14-3-3 zeta to phospho-Bad peptide | P63103 | TR-FRET 14-3-3zeta/Dy647-pBad peptide displacement, 1 h | inhibition, % at 21.7 µM | 0.71% of 220,000 active | AID 781;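 active = inhibition above about 70%, limit read from the data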;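 note: 0% = full 14-3-3 plus peptide FRET controls and 100% = background without 14-3-3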
Target sequence (P63103 whole entry, looked up): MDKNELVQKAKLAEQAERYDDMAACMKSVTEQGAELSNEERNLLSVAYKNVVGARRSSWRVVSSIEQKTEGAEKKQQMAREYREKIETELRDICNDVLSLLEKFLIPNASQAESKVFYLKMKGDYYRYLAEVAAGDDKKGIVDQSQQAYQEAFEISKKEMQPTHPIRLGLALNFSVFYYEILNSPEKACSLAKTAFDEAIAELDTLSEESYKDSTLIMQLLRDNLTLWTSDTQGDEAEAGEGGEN
ROMK primary: human ROMK K+ channel modulation, primary screen; P48048; B-score at 10 µM; 2% of 130,000 active; Tet-inducible ROMK, thallium flux fluorescence; actives lie on both sides;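 active = signal ratio slope over the read window, or its plate-corrected B-score, at least 3 SD from the plate mean, either direction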;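 note: B-score of the F/F0 ratio slope over 7 to 12 s after thallium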
Target sequence (P48048 whole entry, looked up): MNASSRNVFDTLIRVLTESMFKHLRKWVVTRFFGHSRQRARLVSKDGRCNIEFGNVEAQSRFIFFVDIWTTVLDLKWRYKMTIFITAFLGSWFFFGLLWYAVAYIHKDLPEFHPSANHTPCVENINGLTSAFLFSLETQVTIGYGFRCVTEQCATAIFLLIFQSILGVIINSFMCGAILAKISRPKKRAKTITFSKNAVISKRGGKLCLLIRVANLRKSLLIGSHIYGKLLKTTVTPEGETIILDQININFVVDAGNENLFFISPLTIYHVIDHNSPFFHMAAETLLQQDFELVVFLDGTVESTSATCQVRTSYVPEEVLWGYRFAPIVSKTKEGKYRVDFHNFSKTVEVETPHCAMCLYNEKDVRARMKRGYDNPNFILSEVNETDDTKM
Calpain2 inh: blocks pig calpain II enzyme activity; inhibition, % at 16 µM; purified calpain II, fluorogenic peptide substrate, 30 min; 0.37% of 220,000 active; AID 1236;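 active = inhibition above about 50%, limit read from the data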
TNF death inh: TNF-alpha cell death inhibition in Jurkat FADD-/- cells; Jurkat FADD-/- TNF necroptosis rescue, ATP luminescence, 24 h; 0 = TNF only, 100 = no-TNF cells; activation (protection from cell death), % at 10 µM; 0.068% of 220,000 active; AID 463075;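 active = activation, meaning protection from cell death, of at least 50% relative to plate controls; inactive = activation below 50%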;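 note: necroptosis triggered by 40 ng/mL TNF-alpha added together with compound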
HMGR II inh: blocks class II HMG-CoA reductase of Enterococcus faecalis; purified E. faecalis HMGR, NADPH absorbance 340 nm kinetic; 0.41% of 190,000 active; inhibition, % at 10 µM;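 active = inhibition above a set limit, the median over all tested compounds plus 3 SD, cut at about 9.5% in these data; inconclusive = no clear call, values can overlap the other calls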;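 note: enzyme runs in reverse so mevalonate oxidation gives rising NADPH absorbance; 0% = complete reaction with DMSO and 100% = background rate lacking mevalonate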
ROMK hit retest: confirmation of human ROMK potassium channel modulators; ROMK thallium flux, fluorescence ratio; stronger effect = lower value; normalized thallium flux (F/F0 slope) at 10 µM; AID 1917; 54% of 3,000 active; shares compounds with ROMK primary;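 active = Flux at 10 µM at least 3 SD below or above vehicle control mean in one or both replicates; inconclusive = no clear call, values can overlap the other calls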
Numbers without * were called inactive. Hits are enriched below; roughly 3% of the tested compounds scored in any of these assays.

What do the screens show for `COc1ccc(-n2c(SCc3nnc(-c4ccccc4)o3)nnc2-c2ccccc2)cc1`?
zVAD death inh: 0.5; 14-3-3 Bad PPI: -19.0; Calpain2 inh: -9.5; TNF death inh: -7.1; HMGR II inh: -9.2; ROMK hit retest: 0.0642*

Results for O=c1oc2ccccc2cc1-c1nc(-c2cccs2)cs1 ?
zVAD death inh: 0.6; 14-3-3 Bad PPI: -5.7; ROMK primary: -4.48*; Calpain2 inh: -66.0; TNF death inh: -9.6; HMGR II inh: -1.2; ROMK hit retest: 0.0184*

Results for O=C(CCCn1c(=O)[nH]c2ccc(Br)cc2c1=O)NCc1ccc(Cl)cc1 ?
zVAD death inh: -0.2; 14-3-3 Bad PPI: -0.1; ROMK primary: 0.322; Calpain2 inh: 25.3; TNF death inh: 0.7; HMGR II inh: -7.3

Results for COc1ccc(C(=O)Nc2ccccc2C(=O)N/N=C/c2ccco2)cc1 ?
zVAD death inh: -0.1; 14-3-3 Bad PPI: -2.5; ROMK primary: 0.34; Calpain2 inh: 13.8; TNF death inh: -5.0; HMGR II inh: -2.9

What do the screens show for `C=C(C)COc1ccc(-c2[nH]ncc2-c2ccc(OC)cc2)c(O)c1`?
zVAD death inh: 2.1; 14-3-3 Bad PPI: 5.8; Calpain2 inh: 27.8; TNF death inh: 2.0

How did CC1CCc2nc(NC(=O)Cc3cccs3)sc2C1 (centres undefined) do in these assays?
zVAD death inh: 0.1; 14-3-3 Bad PPI: 4.1; ROMK primary: -0.179; Calpain2 inh: 2.9; TNF death inh: 8.0; HMGR II inh: -3.1

Results for CS(=O)(=O)c1nc(-c2ccco2)cc(C(F)(F)F)n1 ?
zVAD death inh: 71.6; 14-3-3 Bad PPI: -8.0; ROMK primary: -3.57*; Calpain2 inh: -31.6; TNF death inh: -15.8; HMGR II inh: -2.6; ROMK hit retest: 0.0572*

How did CCOc1ccc(C(=O)C(c2ccccc2)N2CCOCC2)cc1 (centres undefined) do in these assays?
zVAD death inh: -0.4; 14-3-3 Bad PPI: 64.0; ROMK primary: 0.442; Calpain2 inh: 2.8; TNF death inh: -0.3; HMGR II inh: -0.1

How did COc1cccc2sc(Nc3nnc(-c4ccccc4Cl)o3)nc12 do in these assays?
zVAD death inh: 0.0; 14-3-3 Bad PPI: -3.0; Calpain2 inh: -47.1; TNF death inh: -12.6; HMGR II inh: -8.1

What do the screens show for `Cc1cc(/C=N/NC(=O)C(O)(c2ccccc2)c2ccccc2)c(C)n1-c1ccccc1`?
zVAD death inh: -0.3; 14-3-3 Bad PPI: -4.8; ROMK primary: 2.74*; Calpain2 inh: -31.7; TNF death inh: 2.0; HMGR II inh: -4.3; ROMK hit retest: 0.097*

How did Cc1[nH][nH]c(=O)c1C(c1c(C)[nH][nH]c1=O)c1cn(Cc2ccc(Cl)c(Cl)c2)c2ccccc12 do in these assays?
zVAD death inh: -0.9; 14-3-3 Bad PPI: -3.4; Calpain2 inh: 23.3; TNF death inh: -10.8; HMGR II inh: 39.2*; ROMK hit retest: 0.0559*

What do the screens show for `COc1ccc(CCn2c(-c3ccc(OC)cc3)nc3c(c(=O)c4ccccc4n3C)c2=O)cc1`?
zVAD death inh: -0.5; 14-3-3 Bad PPI: 5.8; ROMK primary: 0.0583; Calpain2 inh: -28.9; TNF death inh: -1.1

Results for COC(=O)C1CCN(C(=O)COC(=O)c2n[nH]c3ccccc23)CC1 ?
zVAD death inh: -0.6; 14-3-3 Bad PPI: -2.5; ROMK primary: -0.0642; Calpain2 inh: -18.9; TNF death inh: -5.5; HMGR II inh: -1.2; ROMK hit retest: 0.0767

How did COc1ccccc1-c1cc(C(F)(F)F)nc(S(=O)(=O)CCCC(=O)NC(C)C)n1 do in these assays?
zVAD death inh: -0.4; 14-3-3 Bad PPI: -5.3; ROMK primary: -1.18; Calpain2 inh: -246.9; TNF death inh: -11.0; HMGR II inh: 1.8

How did O=C1C2C3C=CC([C@@H]2C(=O)N1C1CCCCC1)[C@H]1C(=O)N(C2CCCCC2)C(=O)C31 (some centres undefined) do in these assays?
zVAD death inh: 0.1; 14-3-3 Bad PPI: 48.9; Calpain2 inh: 5.2; TNF death inh: -0.5; HMGR II inh: -7.3

How did O=C(CCc1ccc(Oc2cc([N+](=O)[O-])cc([N+](=O)[O-])c2)cc1)N1CCCCCC1 do in these assays?
zVAD death inh: 0.5; 14-3-3 Bad PPI: -1.1; ROMK primary: -2.93*; Calpain2 inh: 11.6; TNF death inh: 0.6; HMGR II inh: -2.6; ROMK hit retest: 0.0642*

How did O=C(NCCCN1CCCC1=O)c1cccs1 do in these assays?
zVAD death inh: 2.1; 14-3-3 Bad PPI: -3.5; Calpain2 inh: -14.0; TNF death inh: 1.0; HMGR II inh: 3.7; ROMK hit retest: 0.0746

Results for O=C(Cn1c(CO)nc2ccccc21)Nc1ccccc1Cl ?
zVAD death inh: 4.5; 14-3-3 Bad PPI: -1.4; ROMK primary: -2.5*; Calpain2 inh: -5.9; TNF death inh: 1.2; HMGR II inh: -3.3; ROMK hit retest: 0.062*

How did CCCCCN(C(=O)CN1CCC(Cc2ccccc2)CC1)c1c(N)n(CCCC)c(=O)[nH]c1=O do in these assays?
zVAD death inh: 1.4; 14-3-3 Bad PPI: -4.1; ROMK primary: -3.22*; Calpain2 inh: 9.2; TNF death inh: -1.5; HMGR II inh: 1.6; ROMK hit retest: 0.0609*

How did CC(CC(=O)O)Nc1ccccc1O (centres undefined) do in these assays?
zVAD death inh: 1.7; 14-3-3 Bad PPI: 1.6; ROMK primary: 0.0292; Calpain2 inh: -4.8; TNF death inh: 1.7; HMGR II inh: -2.2; ROMK hit retest: 0.0802

How did Cc1sc2ncn3c(C)nnc3c2c1C do in these assays?
zVAD death inh: -0.2; 14-3-3 Bad PPI: 3.9; Calpain2 inh: -2.5; TNF death inh: -2.6; HMGR II inh: 0.6; ROMK hit retest: 0.081

What do the screens show for `Cc1cc(Nc2ccccc2)nn1C(=O)c1ccccc1`?
zVAD death inh: 24.8; 14-3-3 Bad PPI: -9.9; Calpain2 inh: -13.0; TNF death inh: 6.0; HMGR II inh: -6.7

What do the screens show for `CCC(=O)N1CCc2cc(S(=O)(=O)N3CCN(c4ccccn4)CC3)ccc21`?
zVAD death inh: -1.2; 14-3-3 Bad PPI: 6.5; ROMK primary: 3.57*; Calpain2 inh: 2.1; TNF death inh: -8.2; HMGR II inh: -2.0; ROMK hit retest: 0.0897

What do the screens show for `Cc1nc(NCCc2ccccc2)c(C#N)c(C)c1[N+](=O)[O-]`?
zVAD death inh: 1.0; 14-3-3 Bad PPI: -1.5; Calpain2 inh: -0.1; TNF death inh: 0.0; HMGR II inh: -1.7

Results for COC(=O)c1sccc1-n1cccc1C(=O)NCc1ccccc1 ?
zVAD death inh: 0.5; 14-3-3 Bad PPI: -5.4; Calpain2 inh: -1.2; TNF death inh: -2.8; HMGR II inh: 1.5

Results for CCN(CC)S(=O)(=O)c1cc(Cl)ccc1OC ?
zVAD death inh: 0.8; 14-3-3 Bad PPI: -8.3; ROMK primary: 0.519; Calpain2 inh: -18.3; TNF death inh: -0.8; HMGR II inh: -1.1

How did CCc1ccc(-c2nc(CSCC(=O)N3CCN(c4ncccn4)CC3)c(C)o2)cc1 do in these assays?
zVAD death inh: 1.1; 14-3-3 Bad PPI: 2.9; Calpain2 inh: -14.1; TNF death inh: -8.3; HMGR II inh: -8.1; ROMK hit retest: 0.0635*
